Bioassay records from PubChem BioAssay.
UHRF1 MBD2 ctr: human UHRF1 methylated DNA binding inhibitors | inhibition, % at 4.4 µM | 0.75% of 370,000 active | AID 687016 | UHRF1 binding to methylated oligo, TR-FRET | Q96T88; in the data active = inhibition above about 21%;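 note: UHRF1 SRA domain binding a hemimethylated CpG hairpin DNA probe; 0% = median of test compound wells and 100% = reference inhibitor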
Rin1-Abl PPI inh: blocks binding of human Rin1 to Abl; P00519+Q13671; TR-FRET Rin1/Abl binding, biochemical; inhibition, % at 7.35 µM; 0.4% of 360,000 active; in the data active = inhibition above about 5%, passing the limit was not always enough
TCR CD3 inh: blocks the human TCR-CD3 interaction | 0.37% of 360,000 active | AID 651800 | inhibition, % at 9.4 µM | TAMRA-labeled TCR probe fluorescence, biochemical; in the data active = inhibition above about 19%;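 note: recombinant mutant TCR 2C K166C tagged with TAMRA read by polarization; 0% = receptor in buffer alone and 100% = receptor with positive control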
LEDGF integ inh: blocks HIV-1 LEDGF/p75-dependent DNA integration. TR-FRET IN-LEDGF/p75 DNA integration, Eu/Cy5. inhibition, % at 3.7 µM. 0.64% of 370,000 active. AID 743269;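 active = inhibition above the screen-wide mean plus 3 SD, cut at about 13% in these data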;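 note: signal is the Cy5 over europium emission ratio at 671 and 618 nm; 0% = plate median of compound wells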
MBD2 inh: inhibitors of human MBD2 binding to methylated oligonucleotide; 0.31% of 370,000 active; TR-FRET; inhibition, % at 4.4 µM; Q9UBB5; in the data active = inhibition above about 13%
IN multimer up: counter-screen for LEDGF/p75 integration inhibitors: HIV-1 integrase multimerization activators; activation, % at 7.7 µM; 17% of 2,000 active; AID 1053131; TR-FRET HIV-1 integrase multimerization, biochemical; shares compounds with LEDGF integ inh; in the data active = activation above about 8.9%
TRFRET interf: TR-FRET optical interference, LEDGF/p75 integration counter-screen; inhibition, % at 7.7 µM; 2,000 tested, under 10 active; shares compounds with LEDGF integ inh; TR-FRET optical interference counterscreen, HIV-1 IN multimerization;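 active = inhibition above the mean over all tested compounds plus 3 SD, which no compound reached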;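 note: 0% = integrase with antibodies and DMSO and 100% = antibodies without integrase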
IN-LEDGF confirm: LEDGF/p75-dependent HIV-1 integration inhibition, confirmation. shares compounds with LEDGF integ inh. TR-FRET LEDGF/p75-dependent HIV-1 integration, biochemical. inhibition, % at 3.7 µM. 36% of 2,000 active; in the data active = inhibition above about 14%
Numbers without * were called inactive; . = no result shown. Most compounds without a hit are left out; they make up all but 2% or so of the library.

SMILES	UHRF1 MBD2 ctr	Rin1-Abl PPI inh	TCR CD3 inh	LEDGF integ inh	MBD2 inh	IN multimer up	TRFRET interf	IN-LEDGF confirm
Cc1ccc(CC(=O)N(Cc2ccccc2)c2ccccn2)cc1	1	-1	2	0	2	.	.	.
COc1ccc(-c2nc3ccccc3c(=O)n2NC(=O)Cc2ccccc2)cc1	-4	-1	2	52*	-3	1	-4	-5
Clc1cccc(Oc2cnns2)c1Cl	3	-3	6	17*	1	2	-7	-5
CCOC(=O)C1CCN(C2=C(NS(=O)(=O)c3ccc(Cl)cc3)C(=O)c3ccccc3C2=O)CC1	-9	-8	3	2	-7	.	.	.
Cc1ccc(N2C(=O)/C(=C/c3cccnc3)SC2=S)cc1	1	-2	1	-2	5	.	.	.
COc1ccc(NCc2cccnc2)cc1	-3	1	-2	-5	-2	.	.	.
CCn1c(C)nc2cc(C(=O)NNC(=S)Nc3ccc(C)cc3)ccc21	1	1	-8	-8	2	.	.	.
COc1ccc(NC(=O)CN(C)S(=O)(=O)c2ccccc2)cc1	5	0	-7	5	2	.	.	.
COc1ccc(N2CCN(C(=O)c3oc4ccccc4c3NC(=O)Cc3ccc(OC)c(OC)c3)CC2)cc1	3	0	2	2	0	.	.	.
O=C(NNC(=O)c1ccc2ccccc2c1)c1cccc(Br)c1	0	2	-5	4	-4	.	.	.
CCc1nc2c(OCc3cc(Cl)cc(Cl)c3)cccn2c1N(C)C(=O)c1ccc(OC)cc1	0	-4	-1	0	2	.	.	.
N=C1/C(=C\c2coc3ccccc3c2=O)C(=O)N=C2SC(c3ccncc3)=NN12	-6	-2	-2	25*	-4	0	-1	62*
O=C1C(Nc2cccc(O)c2)=C(N2CCCCC2)C(=O)c2ccccc21	13	-1	3	20*	-6	-1	4	37*
COc1ccccc1Nc1nc(N)nc(CN2CCC(Cc3ccccc3)CC2)n1	9	-2	-12	15*	10	0	2	6
CCCOc1ccc(/C=N/Nc2ccccc2[N+](=O)[O-])c(O)c1	-3	1	1	2	-3	.	.	.
CC(C)NC(=O)N(C)C[C@@H]1Oc2ccc(NC(=O)Nc3ccc(C(F)(F)F)cc3)cc2CC(=O)N([C@H](C)CO)C[C@@H]1C	-2	-1	2	14*	2	0	-2	-4
N#Cc1nc(-c2ccccc2F)oc1NCCc1ccccc1	2	-3	4	5	1	.	.	.
CCOC(=O)c1ccc(NC(=O)Cn2nc(C)c3ccccc3c2=O)cc1	0	4	4	-1	5	.	.	.
Oc1ccc(C=Nc2ccc(N3CCOCC3)cc2)c(O)c1	-3	0	-5	19*	-3	19*	-97	23*
COCC(=O)N1CCC(Oc2ccc(C(=O)N3CCCCCC3)cc2)CC1	1	-4	6	28*	2	-1	4	0
Cc1ccc(C(=O)NNC(=O)c2nn(-c3ccc(F)cc3)ccc2=O)cc1	0	-2	10	4	-7	.	.	.
COc1ccc(C(O)c2cnc(C)n2Cc2ccccc2)cc1 (stereo not drawn)	-1	1	4	0	2	.	.	.
O=c1cc(-c2ccc(F)cc2)[nH][nH]1	-1	-1	4	17*	-9	2	-12	17*
COc1cc(C(=S)N2CCOCC2)ccc1OS(=O)(=O)c1ccc(C)cc1	1	-2	-7	20*	1	0	-1	-5
CCS(=O)(=O)C1=NN2C(=N)/C(=C\c3ccc(SCc4ccco4)o3)C(=O)N=C2S1	38*	1	-49	43*	6	15*	-53	53*
SMILES	UHRF1 MBD2 ctr	Rin1-Abl PPI inh	TCR CD3 inh	LEDGF integ inh	MBD2 inh	IN multimer up	TRFRET interf	IN-LEDGF confirm
Cc1ccc(-c2nc(SC(C)C(=O)N3CCOCC3)n[nH]2)cc1 (stereo not drawn)	1	0	6	4	2	.	.	.
Brc1ccc(-c2nn3c(-c4ccco4)nnc3s2)o1	22*	-63	19	15*	6	9.3*	-47	30*
CC(C)N1CCC1(C)C(=O)Nc1cc(-c2ccccc2)nn1C (stereo not drawn)	0	-1	-5	-1	0	.	.	.
O=C(c1ccc(=O)[nH]c1)N1CCN(S(=O)(=O)c2ccc3ccccc3c2)CC1	4	0	-3	-5	0	.	.	.
COc1ccccc1/C=C/C=c1\sc2nc(=O)c(Cc3ccccc3)nn2c1=O	0	-1	5	5	4	.	.	.
CCOc1cc(C(=O)Nc2cccc3ncccc23)cc(OCC)c1OCC	-1	4	4	16*	0	1	-5	-1
O=C(c1ccc(F)c(F)c1)N1CCC2(CC1)NCCc1[nH]cnc12	5	0	-2	-1	3	.	.	.
Cc1ccc(NC(=O)CSc2ccc3nnc(CCNC(=O)c4ccccc4)n3n2)c(C)c1	-1	-2	-6	43*	-6	0	-2	-4
Nc1ccc(C(=O)OCC(=O)NC2CC2)cc1[N+](=O)[O-]	-2	-3	-6	-6	-3	.	.	.
O=C1c2ccccc2C(=O)c2c(Nc3ccc(CCO)cc3)ccc(O)c21	0	-1	0	15*	0	14*	-51	0
Cn1cc(Br)c(NS(=O)(=O)c2ccc(Cl)s2)n1	1	1	-9	25*	1	1	-4	-4
CC1=NN(c2ccc(S(=O)(=O)O)cc2C)C(=O)C1	-5	3	-2	1	-6	.	.	.
CC(C)NC[C@@H](O)c1ccc(O)c(O)c1	-2	6	8	16*	-7	4	-21	21*
CS(=O)(=O)N(CC(=O)Nc1cccc([N+](=O)[O-])c1)c1ccccc1	-1	-1	6	-4	4	.	.	.
O=c1cc(-c2ccccc2)[nH][nH]1	-1	3	1	23*	-5	-2	8	3
Cc1cc(C)c2c(N)c(S(=O)c3ccc(C(C)(C)C)cc3)sc2n1 (stereo not drawn)	1	1	-3	36*	-1	1	-4	-4
CC1(C)Cc2cccc(Oc3cc(NN4CCCCC4)c([N+](=O)[O-])cc3[N+](=O)[O-])c2O1	-1	1	1	2	4	.	.	.
COc1ccc2nc3cccc(OC)c3nc2c1	-9	-4	-10	-12	-7	.	.	.
CC1=CC(=O)C=CC1=Nc1ccc(N(C)C)cc1	1	4	-5	27*	-8	5	-19	2
